# Source: ChEMBL document CHEMBL3433997, “St. Jude Leishmania screening dataset” (2016)
# Columns and labels:
# Format in all cases: functional
# [1] = target: Solute carrier family 2, facilitated glucose transporter member 1 (Homo sapiens) (UniProt P11166); assay: ST_JUDE_LEISH: Cytotoxicity at 2uM final concentration against transgenic Leishmania Mexicana promastigotes LmGLUT1 that are glucose transport deficient and complemented with the human glucose transporter GLUT1. Activity is measured by DNA content using SYBR green in vitro
# Chain of Solute carrier family 2, facilitated glucose transporter member 1 (Homo sapiens) (P11166 whole entry): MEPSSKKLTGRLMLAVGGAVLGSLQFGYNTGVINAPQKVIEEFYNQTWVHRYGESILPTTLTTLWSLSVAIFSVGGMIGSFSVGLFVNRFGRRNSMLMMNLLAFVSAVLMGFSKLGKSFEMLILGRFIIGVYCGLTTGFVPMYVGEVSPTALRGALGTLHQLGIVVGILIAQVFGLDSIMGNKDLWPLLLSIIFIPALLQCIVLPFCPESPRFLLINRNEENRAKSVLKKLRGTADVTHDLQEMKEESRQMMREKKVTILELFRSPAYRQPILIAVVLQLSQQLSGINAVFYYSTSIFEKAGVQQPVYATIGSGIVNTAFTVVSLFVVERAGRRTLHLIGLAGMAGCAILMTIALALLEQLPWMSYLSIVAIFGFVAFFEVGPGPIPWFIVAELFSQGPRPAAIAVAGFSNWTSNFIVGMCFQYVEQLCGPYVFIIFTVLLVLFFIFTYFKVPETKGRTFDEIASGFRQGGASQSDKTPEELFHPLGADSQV
# [2] = target: Hexose transporter 1 (Plasmodium falciparum) (UniProt O97467); assay: ST_JUDE_LEISH: Cytotoxicity at 2uM final concentration against transgenic Leishmania Mexicana promastigotes LmPfHT that are glucose transport deficient and complemented with the Plasmodium falciparum hexose transporter. Activity is measured by DNA content using SYBR green in vitro
# [3] = target: Glucose transporter (Leishmania mexicana) (UniProt O61059); assay: ST_JUDE_LEISH: Cytotoxicity at 2uM final concentration against transgenic Leishmania Mexicana promastigotes LmGT2 that are glucose transport deficient and complemented with the L. Mexicana glucose transporter 2. Activity is measured by DNA content using SYBR green in vitro
SMILES,inhibition [1],inhibition [2],inhibition [3]
COCC(C)n1c(SC(C)C(=O)Nc2cc([N+](=O)[O-])ccc2Cl)nc2ccccc2c1=O (centres undefined),-1.22%,1.55%,-1.16%
O=C(/C=C/c1ccc(I)cc1)NCCCCCN1CCC(c2c[nH]c3ccc(O)cc23)CC1,1.49%,1.64%,1.49%
Cc1cccc(C(=O)NC(NC(=S)Nc2cc(Cl)ccc2Cl)C(Cl)(Cl)Cl)c1 (centres undefined),-0.37%,-1.9%,-2.85%
COc1cccc(CN2CCCN(Cc3cccc(NC(=O)c4cc5ccccc5s4)c3)CC2)c1,3.41%,4.66%,5.23%
Fc1cccc(COc2ccc(Nc3ncnc4sc(C#CCNC5CCC5)cc34)cc2Cl)c1,6.7%,5.05%,2.46%
CCOc1cc[nH]c(=O)n1,-0.65%,2.36%,-0.68%
Clc1ccc2nnc(-c3c(Cl)cccc3Cl)n2n1,6.63%,4.09%,2.05%
N=C(N)c1ccc(-c2cc3ccc(C(=N)N)cc3[nH]2)cc1,62.9%,62.2%,52.2%
COc1ccc2ncc(F)c([C@@H](O)CN3CCC(NCc4cc5c(cn4)OCCO5)CC3)c2c1,2.51%,2.79%,3.93%
O=c1cc(NCCNCc2cccc(-c3ccccc3)c2)[nH]c2ccccc12,4.41%,-0.15%,1.64%
CC1(C)N=C(N)N=C(N)N1c1cccc(I)c1,0.23%,-0.04%,0.13%
COc1ccc(NC(=O)C2c3ccccc3C(=O)N(C3CCCC3)C2c2cccs2)c(OC)c1 (centres undefined),1.15%,-0.63%,-1.93%
NOCCCCOc1ccc(Br)cc1,3.74%,5.13%,2.59%
COc1cc(-n2cnc3cc(-c4ccc(Cl)cc4)sc3c2=O)ccc1OCCN1CCC(c2cccc(NC(C)=O)c2)CC1,6.68%,3.81%,3.05%
Cc1cc2c(cc1C(F)(F)F)N(C(=O)Nc1ccc(C(=O)NC3CCN(Cc4ccccc4)C3)cc1)CC2 (centres undefined),4.56%,4.45%,4.54%
N#Cc1ccc(-c2ccc(C(=O)Nc3ccc4c(c3)CCN(C3CCC3)CC4)nc2)cc1,3.57%,3.06%,2.04%
COc1ccc(Nc2ncc3c(-c4ccc(NC(=O)c5cccc(C(F)(F)F)c5)cc4)c[nH]c3n2)cc1OC,0.57%,-0.05%,-0.51%

SMILES,inhibition [1],inhibition [2],inhibition [3]
COc1ccc2c(c1)CC(CNC[C@H](O)c1cccc(Cl)c1)CC2 (some centres undefined),-1.38%,0.78%,1%
CCN(CC)CCCCCNc1c2ccc(Cl)cc2nc2ccc(OC)cc12,2.17%,1.26%,1.52%
Cc1ccc(-c2noc(COc3ccccc3C(=O)NC3CCCC3)n2)cc1,3.88%,6.24%,6.15%
CCNc1cc(C(=O)N[C@@H](Cc2ccccc2)[C@H](O)CNC(C)C)cc(N2CC(c3ccccc3)CCS2(=O)=O)c1 (some centres undefined),2.23%,2.11%,4.05%
COc1ccc(C2CCC(NCCCCNC(=O)c3ccc(NC(=O)c4ccc(Cl)cc4)cc3)CC2)cc1 (centres undefined),1.37%,4.07%,4.39%
CCc1ccc(CN2CCC(CNC(=O)c3cc(-c4ccccc4F)cs3)C2)cc1 (centres undefined),1.55%,-3.47%,1.83%
O=C(Nc1ccc(C(=O)Oc2ccc3ccccc3c2)cc1)N[C@@H](Cc1ccc(O)cc1)C(=O)NC1CCN(Cc2ccc(O)cc2)C1 (some centres undefined),0.75%,-0.55%,-2.23%
c1cc(CNCCc2ccncc2)cc(-c2cccc(-c3nc4ccccc4[nH]3)c2)c1,13.1%,12.2%,10%
O=S(=O)(Nc1ccc2nccc(N3CCNCC3)c2c1)c1ccc(-c2ccccc2)cc1,0.86%,1.12%,0.59%
N#Cc1ccc(CN2CCC(Oc3ccc(NC(=O)c4cccs4)cc3)CC2)cc1,-0.02%,1.99%,4.28%
CC(C)c1cccc(C(C)C)c1NC(=O)NNC(=O)c1ccc(CCN2CCC(c3nc(COCC(F)(F)F)c(-c4ccc(F)cc4)o3)CC2)cc1,10.8%,11.4%,12.7%
Cn1cncc1C(=O)NC1CCN(c2ccnc(Nc3ccc(F)cc3)n2)C1 (centres undefined),0.07%,-0.1%,0.61%
CC(C)c1ccc(NC(=O)c2ccc(C(=O)NC3CCN(CC4CCCCC4)CC3)cc2)cc1,0.94%,-0.49%,0.52%
CN(C)c1ccc(NC(=O)Nc2ccnc3ccc(Br)cc23)cc1,2.25%,3.91%,0.43%
CC[C@H](C)CNC(=O)c1cncc(-c2ccc(CNCCOc3ccccc3)cc2)c1,1.83%,2.11%,1.09%
Cc1ccc(NC(=O)c2cc([N+](=O)[O-])ccc2NCc2cccnc2)cc1Cl,1.5%,0.38%,2.63%
